Test results taken from PubChem BioAssay (Tox21).
Inconclusive results are not listed. Values without a mark were called inactive. Calls follow the shape of the dose curve; as a rule, active = well fitted cell-killing curve with a large enough effect in the repeat runs; inconclusive = weak or mixed curves, or effect the other way; inactive = no such curve, though single readings can be large or run the other way.

experiment: qHTS assay to identify small molecule agonists of the estrogen receptor alpha (ER-alpha) signaling pathway in the presence of an antagonist - cell viability counter screen (AID 1259386); settings: VM7Luc4E2 viability, CellTiter-Fluor fluorescence, 22 h; series mostly up to 92.4 µM; activity change, negative = cytotoxicity: at the top concentration; also: nearly all actives have a fitted effect of over 30% in size
How it was run: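 VM7Luc4E2 cells (endogenous full-length ER-alpha, 4×ERE-luciferase) were held 5 days in phenol red-free medium with 10% charcoal-stripped FBS, plated, then given 10.0nM ICI-182,780 and compounds at 15 concentrations for 22hr at 37C; viability read by CellTiter-Fluor fluorescence.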
% is scaled to controls: 0 for no effect and ±100 for the full control effect.

Structure (SMILES) | activity change, negative = cytotoxicity
COc1cc2c(cc1OC)CN(C(=O)[C@H](C)N[C@@H](CCc1ccccc1)C(=O)O)[C@H](C(=O)O)C2 | 5.64% [at 42.5 µM]
O=C(Cn1ccnc1[N+](=O)[O-])NCc1ccccc1 | 2.4% [at 42.5 µM]
COC(=O)/C=C\C(=O)O | 0.216%
CCCCOC(=O)C(C)O (configuration not stated) | 0.491%
N#CCC(=O)NN | 0.625% [at 42.5 µM]
Cc1cc(C)c(C(=O)O)c(C)c1 | 0.24%
CCOc1cccc(N)c1 | -0.0805%
O=C(CCCl)NCCc1ccccc1 | 0.879% [at 42.5 µM]
CC(=O)C1C(=O)C=C(C)OC1=O (configuration not stated) | 0.091%
CCOc1ccccc1OCC1CNCCO1 (configuration not stated) | 0.0305% [at 42.5 µM]
CC1(C)O[C@H]2CC(=O)OC[C@]23[C@H]2CC[C@@]4(C)[C@H](c5ccoc5)OC(=O)[C@H]5O[C@]54[C@]2(C)C(=O)C[C@@H]13 | 4.41% [at 42.5 µM]
CCO[Si](CC)(OCC)OCC | -0.336%
CC(=O)CCc1ccc(OC(C)=O)cc1 | 1.88%
CCCCCCC1(C)CCC(=O)O1 (configuration not stated) | 8.72%
O=C(O)[C@H](O)c1ccccc1 | 6.99% [at 42.5 µM]
C=CC/C=C/C | 0.635%
CCC(C)C(=O)OCCc1ccccc1 (configuration not stated) | 0.988%
COP(=O)(O)OP(=O)(O)OC | 2.23%
O=C(O)c1cc2ccccc2nc1C(=O)O | 1.95%

Structure (SMILES) | activity change, negative = cytotoxicity
COc1cc(/C=C/C(N)=O)cc(OC)c1OC | 3.33% [at 42.5 µM]
COC(=O)c1cc(Cl)cc(Cl)c1 | 0.621%
O=C1c2ccccc2C(=O)c2cc(Cl)ccc21 | 1.35% [at 8.39 µM]
CO[C@@]1(NC(=O)Cc2cccs2)C(=O)N2C(C(=O)O)=C(COC(N)=O)CS[C@@H]21 | 7.08% [at 42.5 µM]
C[C@H]1[C@@H](c2ccccc2)NC(=O)N1C | -0.409%
CC/C=C\CCOC(=O)c1ccccc1O | -8.25%
Cc1ccccc1C(N)=O | 2.76%
OC1OCCOC1O (configuration not stated) | -0.31%
C/C=C(\C)C(C)=O | 1.28%
COC(=O)c1ccccc1C(=O)O | 0.3%
CC(C)c1ccc(C=O)cc1 | 6.32%
CCC/C=C(\C=O)CC | 8.31%
CSc1cnccn1 | -0.32%
CCOC(=O)CC1(C)OCC(C)O1 (configuration not stated) | 0.621%
CC(=O)CC(=O)OC(C)(C)C | 4.13%
Cc1c(NC(=O)c2cccnc2)c(=O)n(-c2ccccc2)n1C | -0.111% [at 42.5 µM]
c1ccc(-c2nn[nH]n2)cc1 | 0.546%
CCCCCCCCCCOC(C)=O | 1.17%
